From PubChem BioAssay
Rows were chosen to be rich in hits. Some 2.3% of all compounds tested hit in one or more screens of this group.
Chronic BCR inh = qHTS Assay to Find Inhibitors of Chronic Active B-Cell Receptor Signaling; AID 493014, 2011; 340,000 tested, 0.05% active; ABC-DLBCL IkBa-CBG/CBR reporter, luminescence ratio, 4 h; Potency, µM (doses to about 46.1 µM), for the others: at the highest dose activity change, negative = inhibition, hits mostly inhibitors; active = well fitted inhibition curve with a large enough effect in the signal ratio, with a control signal flat, not every such curve was filed as active; inconclusive = small, poorly fitted or top-dose-only effect, or effect the other way, or a change in a side signal; the % refers to the signal ratio;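 also: plate controls were basal doxycycline-induced cells for no effect and cells given 10 µM MG132 for full effect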
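Concentration-response series (up to 46 uM) were applied to TMD8 dual-reporter cells for 4 h at 37C with doxycycline. Green/red ratio, after filter-overlap correction, defined %Activity; red signal alone was normalised to basal cells and zero luminescence.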
aSyn rescue = qHTS of alpha-syn Inhibitors. Yeast expressing alpha-synuclein, growth rescue, BacTiter-Glo, 24 h. 370,000 tested, 0.14% active. AID 652106, 2013. Potency, µM (highest dose often 46.1 µM), for inactives: at the top dose growth rescue (activation), usual class: activators; also: % of control where 0% means no effect; nearly all actives have a fitted effect of over 65% in size
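Galactose-induced alpha-syn yeast (OD600=0.02, raffinose-pregrown) + pinned cpd, 24 hr, 30 deg C; growth by BacTiter-Glo luminescence. Growth restoration scores as activation.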
TDP43 rescue = qHTS of TDP-43 Inhibitors; TDP-43 expressing yeast growth rescue, BacTiter-Glo, 24 h; AID 652104, 2013; 410,000 tested, 1.8% active; Potency, µM (doses to about 46.1 µM), inactives show at the top dose growth rescue (activation), actives largely listed as activators; also: % of control where 0% means no effect; nearly all actives have a fitted effect of over 50% in size
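Luminescence from BacTiter-Glo reports growth of TDP-43-expressing yeast after 24 hr at 30 deg C with compound. Cells were raffinose-pregrown to mid-log, then seeded in galactose medium at OD600=0.02.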
uPA surface inh = qHTS for Inhibitors of Cell Surface uPA Generation; cell surface uPA generation assay, qHTS; Potency, µM (titrated, usually from 38.3 µM), for inactives: top-dose activity change, negative = inhibition, most hits filed as inhibitors; 330,000 tested, 0.31% active; active = well fitted inhibition curve with a large enough effect; inconclusive = small, poorly fitted or top-dose-only effect; inactive = no such curve, though single readings can be large or run the other way; tested in mouse RAW 264.7 cells; also: % is scaled to controls: 0 for no effect and ±100 for the full control effect; nearly all actives have a fitted effect of over 55% in size
FUS yeast rescue = qHTS for Suppressors of FUS Proteinopathy: Primary screen using FUS-linked yeast assay; Potency, µM (highest dose often 76.6 µM), usual class: activators; S. cerevisiae FUS-expressing, growth rescue, OD600, 24 h; 390,000 tested, 0.24% active;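 also: plate controls were DMSO vehicle for no effect and reference control for full effect; nearly all actives have a fitted effect of over 55% in size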
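Steps: raffinose overnight preculture; dilution to OD 0.005 in 2% galactose minimal medium; compound addition (concentration series); 24hr at 30C, 99% humidity; absorbance read at 600 nm.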
Abeta rescue = qHTS for compounds that reverse cellular toxicity of Amyloid beta (A-beta) peptide in yeast: Primary Screen; yeast expressing A-beta42, growth rescue, OD600, 48 h; response scale: 0% DMSO, 100% iron-clioquinol control; Potency, µM (series often up to 46.1 µM), most hits filed as activators; 410,000 tested, 0.063% active; also: nearly all actives have a fitted effect of over 55% in size
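Yeast growth medium received pinned compounds, then yeast cells expressing toxic A-beta were added; plates incubated at 30 C for 48 hr. Growth read as absorbance at 600 nm, normalized to DMSO and equimolar FeCl3 plus clioquinol controls.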
Starred values were filed as active, the others as inactive; i = inactive; u = inconclusive; x = no result shown; [ ] = another dose, or the depositor's remark. Unless noted, calls follow the shape of the dose curve; as a rule, active = well fitted curve in the direction sought with a large enough effect; inconclusive = small, poorly fitted or top-dose-only effect, or another doubt; inactive = no such curve, though single readings can be large; an effect the other way counts as inactive or inconclusive. Potency is read from the fitted curve at half-maximal effect.

SMILES | Chronic BCR inh | aSyn rescue | TDP43 rescue | uPA surface inh | FUS yeast rescue | Abeta rescue
CC(OC(=O)c1ccc(NS(=O)(=O)c2cccs2)cc1)C(=O)N(C)C1CCCCC1 (stereo unspecified) | 7% | -3% | -6% | 7% | 32µM* | i
Fc1ccc(-c2nc3ccc(Br)cn3c2Cc2ccccc2)cc1 | x | 17% | 35µM* | x | i | i
COc1ccccc1N1CC(C(=O)NCC2COc3ccccc3O2)CC1=O (stereo unspecified) | 0% | 3%[1.84 µM] | 8% | -15% | i | i
Cc1cc(C(=O)CSc2nc3ccccc3o2)c(C)n1C1CC1 | u | 8% | 22µM* | 3% | i | i
Nc1ccc2c(c1)-c1ccccc1S(=O)(=O)N2 | -1% | -7% | -15% | 3% | 28µM* | i
CCC(O)CNC(=O)NC(=C(Cl)Cl)c1ccc(C)c(F)c1 (stereo unspecified) | -21% | 9% | 10% | 10µM* | i | i
S=C(Nc1ccccc1)Nc1cccc(Br)c1 | 7% | -8% | 15% | -24% | i | i
Cc1ccc(C)c(NC(=O)N2CCc3cc(S(=O)(=O)N4CCC(C)CC4)ccc32)c1 | x | x | 3% | x | i | i
O=C(Nc1cccc(-c2ccccc2)c1)N1CCN(C(=O)Nc2cccc(-c3ccccc3)c2)CC1 | 15% | -8% | -30% | 2% | i | i
O=[N+]([O-])c1ccc(-c2nc(Cl)c3c(n2)CCCC3)o1 | x | -6% | 7.1µM* | x | i | i
O=C(NCc1ccccc1)C1C(c2ccc3c(c2)OCO3)=Nc2ccccc2N1C(=O)c1ccccc1 (stereo unspecified) | x | -1% | 13µM* | x | i | i
CCOC(=O)CSc1nc2ccc(NC(=O)c3ccc(Cl)cc3)cc2s1 | x | x | 7% | x | i | i
COc1ccc(N2CCN(C(=O)Cc3csc(NC(=O)Nc4ccccc4OC)n3)CC2)cc1 | 0% | 0% | 24% | -3% | u | i
O=C1C2C3C=CC(C3)C2C(=O)N1c1nccs1 (stereo unspecified) | 3% | -8% | 11% | x | i | i
CC(C)(C)n1nc(-c2ccc(F)cc2)c2c(N)ncnc21 | u | u | -62% | -9% | i | i
COc1ccc(C(=O)Nc2ccccc2N2CCCCC2)cc1[N+](=O)[O-] | 13% | -3% | 18µM* | -27% | i | i
N#Cc1nccnc1S(=O)(=O)c1cccs1 | u | -5% | 13µM* | -7% | i | i
COc1ccc(C(CCN2CCOCC2)c2c(OC)cc(OC)c3c(-c4ccccc4)cc(=O)oc23)cc1 (stereo unspecified) | u | 4% | -7% | 14µM* | i | i
Cc1ccc(/C=C/C(=O)c2c(C)nc3ccccn23)cc1 | u | -6% | u | -9% | i | i
CCOC(=O)CSc1nnc(NCC(=O)OC)c(=O)[nH]1 | u | 2% | -3% | -4% | i | i
CCN(CC)C(=O)[C@H]1C[C@H](CC(=O)NCC23CC4CC(CC(C4)C2)C3)C(=O)N2CCc3c([nH]c4ccc(Cl)cc34)[C@]12C | 0% | u | 20µM* | u | i | i
Cc1ccccc1C(=O)N1CCN(c2ncnc3c2cnn3-c2ccccc2)CC1 | 5% | u | 14µM* | -4% | u | i
CCCNC(=O)CNC(=S)N(Cc1ccccc1F)C1CCCCC1 | 1% | 13% | u | 2% | i | i
Cc1ccc(-c2nc(N)s[n+]2-c2ccccc2)cc1 | -21% | 10% | u | -8% | x | i
CC(C)NC(=S)N/N=C/c1ccc(C(C)(C)C)cc1 | -1% | -6% | 0% | 0% | i | 5.6µM*
